The source of these data is PubChem BioAssay AID2013 (Sanford-Burnham Center for Chemical Genomics, 2009).

Screen size: about 290,000 compounds; about 370 (0.13%) were called active. What follows is part of a selection rich in actives, with near analogues and random picks from the rest. Measured potencies and affinities stand elsewhere. Values without a mark were called inactive.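 How the source made its calls: active means spots per cell inhibited over 60%, with over 100 cells counted and total cytoplasm intensity under 500,000; inconclusive means wells with under 100 cells, flagged as likely toxic; inactive means the rest.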

G-protein coupled receptor 55 (Homo sapiens), sequence (Q9Y2T6 whole entry, looked up): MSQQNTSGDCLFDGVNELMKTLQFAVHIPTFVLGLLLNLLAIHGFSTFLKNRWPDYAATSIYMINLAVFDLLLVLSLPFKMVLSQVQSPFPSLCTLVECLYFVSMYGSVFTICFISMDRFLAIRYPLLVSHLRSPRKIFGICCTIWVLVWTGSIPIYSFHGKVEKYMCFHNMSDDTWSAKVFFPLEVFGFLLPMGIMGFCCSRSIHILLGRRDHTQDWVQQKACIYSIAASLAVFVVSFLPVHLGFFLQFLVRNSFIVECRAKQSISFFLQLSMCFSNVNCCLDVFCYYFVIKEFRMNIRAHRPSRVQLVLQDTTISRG

The assay addresses G-protein coupled receptor 55 (Homo sapiens) (UniProt Q9Y2T6). As to the kind of experiment: inhibition of LPI-stimulated GPR55 beta-arrestin translocation – imaging, U2OS, beta-arrestin-GFP, LPI agonist, primary screen (AID 2013).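 Further: U2OS cells stably carrying GPR55 and arrestin-GFP stimulated by 5 µM LPI near EC80; imaged beta-arrestin-GFP aggregate spots per cell after agonist stimulation; plate controls were LPI-stimulated DMSO wells for no effect and DMSO wells without LPI for full effect.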 The note with it: LPI antagonism, at 10 µM, hits give high values.
The inhibition is the relative decrease from the control value, in per cent. `CC[n+]1c(/C=C/c2ccc(N(C)C)cc2)ccc2ccccc21`: the inhibition was -0.1%.
The value for `O=C1CC(C(=O)O)(c2ccccc2)c2cccc(F)c21` (stereo unspecified) was -1.7%; that for `Cc1ccc(Cc2cnc(N3C(=N)SC(C)C3=O)s2)cc1` (stereo unspecified) was 16.2%; that for `Cc1ccccc1C(=O)Nc1ccc(S(=O)(=O)Nc2onc(C)c2C)cc1` was 6.6%.
`N=C1SCC(=O)N1c1ncc(Cc2ccccc2Cl)s1`: the inhibition is 38%.
Take `COc1ccc(Br)cc1/C=N/Nc1cccc(C(=O)O)c1`: the inhibition is 1%.
The value for `CCCCS(=O)(=O)Nc1ccc(Cc2ccncc2)cc1` was 14.3%; that for `CCOC(=O)c1cc2c(=O)n3cccc(C)c3nc2n(Cc2ccccc2Cl)c1=N` was 85.6% (active).
Then `CC(C)(C)N(Cc1cc2ccccc2[nH]c1=O)C(=O)c1cccc([N+](=O)[O-])c1`, with -1.2%.
The value for `COc1cc(/C=C/C(=O)OCN2C(=O)c3ccccc3C2=O)ccc1OC(F)F` was 0.4%; that for `COc1cccc(Nc2cc(C)c3ccccc3n2)c1` was 6.5%.
On to `COc1ccc(CN2C(=O)/C(=C/c3ccc(-c4ccc(Cl)c(C(=O)O)c4)o3)SC2=S)cc1`, for which the inhibition is 34.2%.
The value for `CN1CCN(CC(O)Cn2c3ccccc3c3ccccc32)CC1` (stereo unspecified) was -3.3%; that for `Cc1cc(C)nc(SC2CC(=O)N(c3ccc(Cl)cc3)C2=O)n1` (stereo unspecified) was 20.8%; that for `CC(Sc1nnc(-c2ccc(OC(F)F)cc2)o1)C(=O)NCC1CCCO1` (stereo unspecified) was 17.5%.
Then `Cc1ccccc1Nc1nc(NCc2ccco2)c2ccccc2n1`, with 54.3%; and `Cc1nn(C(C)(C)C)c(OC(=O)c2ccc(Br)o2)c1Sc1ccccc1`, with -4.1%.
Take `CCN1CCN(CCNC(=O)c2ccc3c(c2)N(Cc2ccc(F)cc2)C(=O)/C(=C/c2ccccc2)S3)CC1`: the inhibition was 70.3% (active).
As to `O=C(CC12CC3CC(CC(C3)C1)C2)NC(=S)NCc1ccccc1`, the inhibition is 53%.
Then `Cc1cc(C(=O)Cn2nc(C(=O)O)c3ccccc3c2=O)c(C)n1C1CC1`, with 3.9%.
Turning to `COc1cccc(NC(=O)COC(=O)C2C3CC4OC(=O)C2C4C3)c1` (stereo unspecified), the inhibition is 2.1%.
In the case of `COc1ccc(C(=O)NNC(=O)c2cccc(F)c2)cc1`, the inhibition is -5.9%.
Then `COc1ccc(/C=C(\C#N)C(=O)OCC(=O)Nc2ccc(-c3nc4ccc(C)cc4s3)cc2)cc1`, with -6.4%; and `COc1ccc(/C=c2\s/c(=C(/C#N)C(=O)NCc3ccco3)n(-c3ccccc3)c2=O)cc1`, with 2.8%.
Then `Nc1ccc(C2(c3ccc(N)cc3)OC(=O)c3ccccc32)cc1`, with 4%.
Then `S=C(Nc1cccc(Cl)c1)Nc1ccccc1Oc1ccccc1`, with 8.7%; and `CN=C1CC(C)(C)CC(=O)/C1=C(/O)CCC(=O)NC`, with 11.2%; and `Cc1cccc(Nc2nc(NCc3ccco3)c3ccccc3n2)c1`, with -2.1%.
Consider `COc1cc(NC(=O)CSCC(=O)Nc2cc(OC)cc(OC)c2)cc(OC)c1`, for which the inhibition was -13.3%.
The value for `Cc1ccc(-n2ncc3c2CC(C)(C)CC3NC(=O)C2CCOCC2)cc1` (stereo unspecified) was 9.6%; that for `O=C1CC(NC(=O)c2ccc(Cl)cc2)C(=O)N1` (stereo unspecified) was 8%.
Regarding `O=S(=O)(NC1CCCCC1Oc1ccccc1)c1ccc(Cl)cc1` (stereo unspecified), the inhibition is 12.4%.
The value for `COc1cc(-c2cc(C(=O)Nc3ccccc3N3CCOCC3)c3ccccc3n2)cc(OC)c1OC` was 17.1%; that for `Cc1ccc(-c2c3c(=O)n(C)c(=O)n(C)c3cn2N2CCOCC2)cc1` was -4%.
Turning to `COc1ccc(OCc2nnc(SCC(=O)Nc3ccccc3F)o2)cc1`, the inhibition was -6.5%.
The value for `CC(NC(=O)CCc1nnc(CCCc2ccccc2)o1)c1ccccc1` (stereo unspecified) was -2.7%.
Then `COc1ccc(-n2cc3c(-c4cccc(Br)c4)nnc(C)c3n2)cc1`, with 45.1%; and `Cc1ccc(C)c(NC(=O)CN(C)C(=O)/C=C/c2ccco2)c1`, with -6.6%.
The value for `COCCNc1c2c(nc3c(-c4ccccc4)c(C)nn13)CCC2` was -0.5%; that for `CCOc1ccc(C(=O)NC(=S)N(Cc2ccccc2)Cc2ccccc2)cc1` was 8.8%.
On to `COc1ccc(N2C(=O)S[C@@H]3CS(=O)(=O)C[C@@H]32)cc1`, for which the inhibition is 14.8%.
The value for `CCCCn1c(=O)[nH]c(=O)c2c1nc(CN1C(=O)c3ccccc3S1(=O)=O)n2CCC` was 8.3%.
The value for `CCOC(=O)c1c(NC(=O)C2=C(C)NC(=S)NC2c2ccc(F)cc2F)sc(C)c1C` (stereo unspecified) was 10%.
The value for `CCOCCc1nn2c(=O)cc(CSCC(=O)Nc3ccc(OC)cc3)nc2s1` was 16.4%.
As to `COc1cccc(-c2csc(N3CCN(Cc4ccccc4)CC3)n2)c1`, the inhibition was -6.9%.
The value for `CCSc1nnc(-c2cccs2)o1` was -4.1%; that for `C=CCOc1c(CNc2cccc(C(=O)O)c2)cccc1OC` was 4.5%; that for `CCCNC(=O)NC(=O)CSc1nncs1` was 1.8%.
Then `Cn1ccnc1SCC(=O)N1CCc2ccccc21`, with -2.6%; and `CCc1nc(N2CCN(C(=O)c3ccco3)CC2)c2c3c(sc2n1)CCCC3`, with 7.3%; and `S=C(Nc1ccccc1Oc1ccccc1)Nc1cccc(Cl)c1Cl`, with -5.2%.
The value for `COc1ccc2[nH]c3c(=O)n(/N=C/c4ccc(OC)c(CN5CCCC5)c4)c(C)nc3c2c1` was 11.7%; that for `COc1ccc(NS(=O)(=O)c2ccc(OC)c(N(C)S(=O)(=O)c3ccc(Cl)cc3)c2)cc1` was 1.4%; that for `COc1cc(-c2nn3c(-c4ccccc4)nnc3s2)cc(OC)c1OC` was -5.2%.
Turning to `Cc1c(-n2c(SC(C)C(=O)NC(N)=O)nc3ccccc3c2=O)c(=O)n(-c2ccccc2)n1C` (stereo unspecified), the inhibition was -4.9%.
The value for `CC1CN(S(=O)(=O)c2ccc(NC(=O)CCN3C(=O)c4ccccc4C3=O)cc2)CC(C)O1` (stereo unspecified) was 4.4%; that for `Cc1nc(C(Cl)(Cl)Cl)nc2[nH]ccc(=O)c12` was 4.1%; that for `CCCCn1c(NC(=O)c2ccccc2)c(C#N)c2nc3ccccc3nc21` was -12.6%.
Then `CCOC(=O)C1C(C(=O)OCC)C1(c1ccccc1)c1ccccc1` (stereo unspecified), with 94.1% (active).
The value for `COc1ccc(N2C(=O)CSC23C(=O)N2c4c(cccc43)C(C)=CC2(C)C)cc1` (stereo unspecified) was -6.8%; that for `O=S1(=O)CC=C(CSC(=S)NC2CCS(=O)(=O)C2)C1` (stereo unspecified) was 71.8% (active); that for `Cc1noc(C)c1CN(C(=S)NC1CC1)c1ccccc1` was 4.1%.
For the molecule `COc1ccc(NS(=O)(=O)c2ccc3nc(COc4ccc5ccccc5c4)[nH]c3c2)cc1`, the inhibition is 20.6%.
Regarding `O=C(O)/C=C/c1cccnc1`, the inhibition was 10.5%.
The value for `COc1ccc(N=Nc2nc(-c3ccccc3)c(-c3ccccc3)[nH]2)cc1` was 19%.
As for `Cc1cc(C)n2nc(-c3ccccc3)c(-c3ccccc3)c2n1`, the inhibition is 7.9%.
Take `CCOC(=O)C(C)(C)N(Cc1ccc(Cl)cc1)S(=O)(=O)c1ccc(Cl)c([N+](=O)[O-])c1`: the inhibition was 44.2%.
Then `CCOC(=O)c1cc2c(=O)n3ccccc3nc2n(Cc2ccccc2Cl)c1=N`, with 38.5%.
As for `O=C(NCC(=O)N(c1ccccc1)C(C(=O)NCC1CCCO1)c1ccccc1)c1ccco1` (stereo unspecified), the inhibition was -16.3%.
Then `COC(=O)c1c(NC(NC(=O)C(C)C)C(Cl)(Cl)Cl)sc2c1CCC2` (stereo unspecified), with -7.5%; and `COc1ccc(C(=O)N2N=C(c3cccs3)CC2c2ccccc2O)cc1` (stereo unspecified), with 54.1%.
Then `c1ccc2c(c1)OCC(c1csc3ncnc(N4CCCCC4)c13)O2` (stereo unspecified), with 6%; and `Cc1ccc(Cn2cc(SCC(=O)Nc3nccs3)c3ccccc32)cc1`, with 2.5%.
The value for `COc1ccccc1N1CCN(CCCCOc2ccc(C)cc2C)CC1` was 18.9%; that for `O=C(c1ccco1)N(CCCN1CCOCC1)c1nc(-c2ccc(Cl)cc2)cs1` was 69.4% (active).
In the case of `Cc1ccc(N(CC(O)CON=C2c3ccccc3-c3ccccc32)S(C)(=O)=O)cc1` (stereo unspecified), the inhibition is 2.5%.
Then `CCS(=O)(=O)c1ccc(-c2csc(-c3ccccc3Cl)n2)c(Cl)c1Cl`, with -11.1%; and `CC1CC(N(C(=O)c2ccco2)c2ccccc2)c2ccccc2N1` (stereo unspecified), with 10.3%.
Then `CC(C)(C)c1ccc(C(=O)Nc2ccc(C(=O)N3CCOCC3)cc2)cc1`, with 13%; and `Cc1cc(C)c(C)c(OCCN2CC(C)OC(C)C2)c1` (stereo unspecified), with -23.1%; and `CCCCCCSc1nc(O)c(C2OC(=O)c3c2ccc(OC)c3OC)c(=O)n1CC` (stereo unspecified), with 2.6%.
Then `CCN(CC)c1ccc(/C=N/n2c(C)nc3ccccc3c2=O)cc1`, with -7.1%.
Consider `CCc1nnc(NC(=O)c2ccc3c(c2)C(=O)N(CC(C)C)C3=O)s1`, for which the inhibition was 3.7%.
The value for `c1cc2c3c(cccc3c1)C(N1CCCCCC1)=N2` was 17.5%; that for `Cc1nc(N2CCOCC2)c(C#N)c2c1COC(C)(C)C2` was -9%.
As to `O=C(Nc1ccc(Nc2ccccc2)cc1)c1ccc(Cl)c([N+](=O)[O-])c1`, the inhibition is 12%.
Then `FC(F)(F)c1cccc(Cc2noc(CN3CCC(c4ccncc4)CC3)n2)c1`, with 5.1%; and `COc1ccc(C)cc1Nc1n[n+](-c2ccccc2)c(-c2ccc(C(=O)O)cc2)s1`, with 4.6%.
The value for `O=C(c1cccc(C(F)(F)F)c1)N1CCN(S(=O)(=O)c2ccc(Cl)s2)CC1` was 9.8%; that for `Cc1ccc(-c2ccnc3cc(C)nn23)cc1` was 13.3%.
The value for `Cc1cccc(N=Nc2c(C)[nH]n(C(N)=S)c2=O)c1C` was 10.8%.
Regarding `O=C(c1cccc(S(=O)(=O)N2CCN(c3ccccc3)CC2)c1)N1CC=C(c2ccccc2)CC1`, the inhibition was 4.3%.
Take `Cc1ccc(S(=O)(=O)N2CC=C(C(=O)NC3CC3)CC2)cc1`: the inhibition was 17.2%.
The value for `Cc1ccc(SCC(=O)Nc2cccc(-c3nnc(-c4ccco4)o3)c2)cc1` was 23.1%.
The value for `O=C(COC(=O)c1cc(=O)[nH]c(=O)[nH]1)Nc1cccc(S(=O)(=O)N2CCCCC2)c1` was -7.4%; that for `COCCNC(=O)c1cc2c(s1)-c1ccc(Cl)cc1SC2` was -8.6%.
The value for `CN(C(=O)C1CCC1C(=O)O)c1nc(-c2ccc(Cl)s2)cs1` (stereo unspecified) was 11.8%; that for `CCc1oc(C(=O)O)cc1COC` was 3.5%; that for `Cc1[nH]c2ccccc2c1C(=O)C(=O)N1CCN(C)CC1` was 8.2%.
In the case of `Cc1sc2nc(CC(=O)NN)[nH]c(=O)c2c1C`, the inhibition is 6.8%.
The value for `COc1cc(NC(=O)C2CCN(S(=O)(=O)c3cccnc3)CC2)cc(OC)c1OC` was 8.8%.
